HEK293 tox: HEK 293 cell cytotoxicity; AID 1345083; Potency, µM (doses to about 115 µM), usual class: inhibitors; HEK 293 viability, ATP luminescence (CellTiter-Glo), 48-72 h; 94,000 compounds, 6.6% hits; also: nearly all actives have a fitted effect of over 60% in size
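Pintool-delivered compounds were incubated with HEK 293 cells (250 cells/well) at 37 degree Celsius for 48 or 72 hr. ATP-dependent luminescence (CellTiter-Glo) then reported remaining viable cells.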
NPR1 antag: blocks ANP-stimulated signaling of human Npr1 receptor; P16066; HEK293 hNpr1 GloSensor cGMP, ANP-stimulated luminescence; AID 1347048; 76,000 compounds, 1.6% hits; Potency, µM (highest dose often 46.3 µM), usual class: inhibitors; calls by dose curve; also: nearly all actives have a fitted effect of over 60% in size
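HEK293 cells stably expressing human Npr1 and cGMP GloSensor pGS-40F, loaded 2 h with 2% GloSensor reagent, given compound 30 min at room temperature. Luminescence read before and 20 min after 0.1 nM hNppA.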
GPT2 inhibitor: GPT2 alanine aminotransferase inhibition; Q8TD30; 100,000 compounds, 0.25% hits; Recombinant GPT2, coupled pyruvate oxidase/HRP Amplex Red fluorescence; Potency, µM (highest dose often 57.7 µM), hits mostly inhibitors; also: nearly all actives have a fitted effect of over 60% in size
Target sequence (Q8TD30 whole entry, looked up): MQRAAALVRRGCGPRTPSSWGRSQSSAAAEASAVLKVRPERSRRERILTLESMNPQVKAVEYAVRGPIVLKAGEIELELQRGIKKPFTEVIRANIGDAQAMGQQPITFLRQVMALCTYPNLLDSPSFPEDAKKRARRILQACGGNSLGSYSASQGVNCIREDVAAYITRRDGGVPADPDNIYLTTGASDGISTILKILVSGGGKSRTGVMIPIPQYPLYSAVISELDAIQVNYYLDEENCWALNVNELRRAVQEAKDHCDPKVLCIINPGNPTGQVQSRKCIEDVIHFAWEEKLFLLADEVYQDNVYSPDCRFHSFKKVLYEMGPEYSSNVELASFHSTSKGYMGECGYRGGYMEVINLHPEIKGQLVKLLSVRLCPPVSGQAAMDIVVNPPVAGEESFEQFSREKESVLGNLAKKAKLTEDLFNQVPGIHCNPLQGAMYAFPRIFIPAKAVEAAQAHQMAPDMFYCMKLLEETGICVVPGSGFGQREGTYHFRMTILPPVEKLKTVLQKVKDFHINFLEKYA
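GPT2 10ng/uL, a-KG 250uM, L-Ala 2mM, HEPES pH7.5 + 0.0001% Tween; 30 min RT. Then Amplex mix (PO/HRP/ThPP), 30 min RT dark, fluorescence. AOA 50uM used as positive control.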
Luciferase inh: inhibitors of firefly (Photinus pyralis) luciferase. purified P. pyralis luciferase, luminescence, biochemical. AID 1347043. Potency, µM (highest dose often 115 µM), usual class: inhibitors. 76,000 compounds, 2.5% hits; also: nearly all actives have a fitted effect of over 65% in size
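Purified 10nM P. pyralis luciferase with 10uM D-luciferin and 10uM ATP in 50mM Tris acetate pH 7.5, 10mM Mg acetate, 0.01% Tween-20, 0.05% BSA. qHTS titration; luminescence read by CCD imager.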
NIH3T3 tox: kills NIH 3T3 cells | AID 1345082 | NIH 3T3 viability, CellTiter-Glo ATP luminescence, 48-72 h | Potency, µM (highest dose often 96.7 µM), hits mostly inhibitors | 94,000 compounds, 4.3% hits; also: nearly all actives have a fitted effect of over 55% in size
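NIH 3T3 cells at 400 cells/well received 23 nL of compound by pintool and were incubated 48 or 72 h at 37 °C. Viability was read as ATP-coupled CellTiter-Glo luminescence.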
Npr1 antag conf: confirmation of human Npr1 natriuretic peptide receptor antagonists; shares compounds with NPR1 antag; HEK293 hNpr1 cGMP GloSensor luminescence, ANP-stimulated; 1,400 compounds, 76% hits; Potency, µM (titrated, usually from 57.6 µM), actives largely listed as inhibitors; calls by dose curve; also: nearly all actives have a fitted effect of over 70% in size
Npr2 selectivity: antagonizes human Npr2, subtype selectivity check; AID 1347046; HEK293 hNpr2 GloSensor cGMP luminescence, CNP-stimulated; 1,400 compounds, 67% hits; Potency, µM (titrated, usually from 57.6 µM), hits mostly inhibitors; shares compounds with NPR1 antag; calls by dose curve; also: nearly all actives have a fitted effect of over 70% in size
FLuc counter: counter-screen for Npr1 antagonists: firefly luciferase inhibitors. 1,400 compounds, 0.7% hits. Potency, µM (top dose mostly 57.6 µM), actives largely listed as inhibitors. purified FLuc enzyme, luminescence, Km substrate. shares compounds with NPR1 antag
GloSensor ctrl: control cell line activity, Npr1 antagonist counter-screen. shares compounds with NPR1 antag. HEK293 GloSensor cGMP, SNP-stimulated, luminescence. Potency, µM (top dose mostly 57.6 µM), hits mostly inhibitors. 1,400 compounds, 69% hits; calls by dose curve; also: nearly all actives have a fitted effect of over 70% in size
Large screens that a line does not name were inactive (follow-up assays come after a bar, where shown). Hits are enriched below; roughly 10% of the tested compounds scored in any of these assays. Unless noted, calls follow the shape of the dose curve; as a rule, active = well fitted curve in the direction sought with a large enough effect; inconclusive = small, poorly fitted or top-dose-only effect, or another doubt; inactive = no such curve, though single readings can be large; an effect the other way counts as inactive or inconclusive.

Cc1cc(=O)n(CC(=O)Nc2ccc(F)c(Cl)c2)c(N(C)Cc2ccccc2)n1	NPR1 antag 11µM | Npr1 antag conf 24µM | Npr2 selectivity inconclusive | FLuc counter inactive | GloSensor ctrl 22µM
Cc1cnc(C(=O)N2CCCN(Cc3ccncc3)C(c3ccccc3)CC(=O)NCC2)cn1 (stereo unspecified)	none
Cc1ccc(NC(=O)c2cc3c(N4CCSCC4)nc(C)cn3n2)cc1	HEK293 tox inconclusive, NIH3T3 tox inconclusive
COc1ccc(NC(=O)Cn2c(N(C)Cc3ccccc3)nc(C)cc2=O)cc1Cl	HEK293 tox inconclusive, NPR1 antag 11µM, NIH3T3 tox inconclusive | Npr1 antag conf 11µM | Npr2 selectivity 11µM | FLuc counter inactive | GloSensor ctrl 9.7µM
Cc1ccccc1-c1cnc2[nH]cc(CC(=O)NCc3cccnc3)c2c1	HEK293 tox 79µM, NPR1 antag 32µM, NIH3T3 tox inconclusive | Npr1 antag conf 31µM | Npr2 selectivity 28µM | FLuc counter inactive | GloSensor ctrl 25µM
CC(C)N1C(=O)C2(CCCCC2)C1C(=O)NCCCN1CCCCC1 (stereo unspecified)	none
O=C(Cn1nc2c(cc1=O)CCCCC2)N1CCN(c2ccc(Cl)cc2)CC1	none
COc1ccc(-c2cc(C(=O)Nc3ccc(F)cc3)c3cnn(C)c3n2)cc1	none (no result: NPR1 antag, GPT2 inhibitor, Luciferase inh)
COC[C@H]1C[C@@H](NCc2cccc3c2OCO3)[C@H](O)[C@@H]1O	none
COc1ccc(C2Cn3nnc(C(=O)N4CCN(C(=O)c5cccc(F)c5)CC4)c3CO2)cc1 (stereo unspecified)	HEK293 tox inconclusive, NPR1 antag inconclusive, NIH3T3 tox inconclusive | Npr1 antag conf 22µM | Npr2 selectivity 22µM | FLuc counter inactive | GloSensor ctrl 22µM
CC(C)c1noc(-c2cn(C3CCN(C(=O)c4ccc(F)cc4Cl)C3)nn2)n1 (stereo unspecified)	HEK293 tox inconclusive, NPR1 antag inconclusive, NIH3T3 tox inconclusive | Npr1 antag conf 15µM | Npr2 selectivity 15µM | FLuc counter inactive | GloSensor ctrl 14µM
COC[C@@H]1CN(S(=O)(=O)c2ccc3c(c2)CCCC3)C[C@H]1C(N)=O	none
CNC(=O)c1cc(-c2ccccc2C)cc2c1OCCN2Cc1cccnc1	HEK293 tox inconclusive, NPR1 antag inconclusive, NIH3T3 tox inconclusive | Npr1 antag conf inconclusive | Npr2 selectivity inconclusive | FLuc counter inactive | GloSensor ctrl inactive
CCOCC(=O)N1CCc2nc(N3CCN(C)CC3)sc2C1	none
CNC(=O)N1CCC(Cc2noc(C3CCOCC3)n2)C1 (stereo unspecified)	none
CC(C)c1noc(-c2cn(C3CCN(C(=O)c4cccc(Cl)c4)C3)nn2)n1 (stereo unspecified)	HEK293 tox inconclusive, NPR1 antag inconclusive, NIH3T3 tox inconclusive | Npr1 antag conf 24µM | Npr2 selectivity 27µM | FLuc counter inactive | GloSensor ctrl 22µM
COc1ccc(CN2CC(C(C)(C)C)Oc3nc(C)ccc3C2=O)cc1 (stereo unspecified)	NIH3T3 tox inconclusive (no result: NPR1 antag, Luciferase inh)
CC1=NS(=O)(=O)N(C)C=C1C(=O)OCc1nc(C)no1	none

High-throughput results (PubChem BioAssay)
